CRFR2-BP antag = CRF-BP/CRF-R2 complex antagonism. inhibition, % at 11.8 µM. HEK293 CRF-R2/CRF-BP, CRF-induced calcium fluorescence. AID 588475. 350,000 tested, 0.59% active;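 active = inhibition of the ligand-induced calcium signal above about 50% at the single tested concentration, limit read from the data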
GRIN3A LBD mod = NR3A (human) ligand-binding domain modulation | Tm shift relative to glycine control, % at 25 µM | 340,000 tested, 2.5% active | AID 1259313 | NR3A LBD differential scanning fluorimetry, Tm shift; 0% = protein alone, 100% = glycine-bound protein;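 active = melting temperature shift of at least 10% of the positive control shift, at one fixed dose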
TMEM16A act = mouse TMEM16A channel activation, primary screen | 340,000 tested, 0.3% active | Q8BHY3 | HEK293 TMEM16A/YFP-H148Q/I152L, iodide quench fluorescence; stronger effect = lower value | AID 623877 | B-score at 10 µM;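 active = fluorescence-ratio B-score plate-corrected deviation score at least 3 library SD below zero, with starting fluorescence score within 5 deviations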;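 note: channel opened by trigger with iodide after compound preincubation; score built on the fluorescence ratio of max minus min over baseline; more negative score means more quench and so TMEM16A activation or potentiation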
MPTP block = inhibitors of mitochondrial permeability transition pore; 360,000 tested, 1.4% active; isolated mouse mitochondria, Ca2+ swelling absorbance, 30 min; inhibition, % at 10 µM; AID 602449;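 active = inhibition of 50% or more, scaled per plate between neutral and stimulator controls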;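 note: 0% = DMSO wells given calcium and 100% = 1 mM EGTA wells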
CRFBP-R2 agonist = CRF-BP/CRF-R2 complex agonism | HEK293 CRF-R2/CRF-BP, calcium dye fluorescence (FLIPR); percent of saturating CRF peptide response | activation, % at 13.2 µM | 350,000 tested, 0.46% active;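 active = activation of at least 50%, plus an integration ratio under a set limit after plate pattern correction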;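 note: plate controls were neutral control wells without compound for no effect and CRF at EC100 for full effect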
TMEM16A inh = blocks the mouse calcium-activated chloride channel TMEM16A. Q8BHY3. AID 588511. HEK293 TMEM16A/YFP iodide influx fluorescence, ionomycin. 310,000 tested, 1.2% active. normalized B-score (activity score, 25-100; higher = stronger inhibition) at 10 µM;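 active = ratio plate-corrected score three or more library SD toward inhibition, starting fluorescence score within five deviations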;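 note: score derived from kinetic fluorescence span divided by baseline fluorescence per well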
An asterisk follows results filed as active. A selection: hits, their analogues and other compounds. The true share with any hit is near 5.1%.

How did O=C(O)c1ccc(N/N=C/c2c[nH]c3ccccc23)cc1 do in these assays?
CRFR2-BP antag: 8; GRIN3A LBD mod: 10*; TMEM16A act: inactive; MPTP block: 3; CRFBP-R2 agonist: -1; TMEM16A inh: inactive

Results for CCOC(=O)C(=O)Nc1nnc(SCc2ccc(F)cc2)s1 ?
CRFR2-BP antag: 11; GRIN3A LBD mod: 22*; TMEM16A act: inactive; MPTP block: 4; CRFBP-R2 agonist: -2; TMEM16A inh: inactive

What do the screens show for `OCc1cn(-c2ccccc2)nc1-c1ccc(Br)cc1`?
CRFR2-BP antag: -10; GRIN3A LBD mod: 34*; TMEM16A act: inactive; MPTP block: 1; CRFBP-R2 agonist: -1; TMEM16A inh: inactive

Results for N/C(=N\OC(=O)c1ccccc1Br)c1ccc([N+](=O)[O-])cc1 ?
CRFR2-BP antag: 20; GRIN3A LBD mod: 11*; TMEM16A act: inactive; MPTP block: 0; CRFBP-R2 agonist: -1; TMEM16A inh: inactive

Results for COc1ccc(C)cc1NC(=O)CSc1nnnn1Cc1ccccc1 ?
CRFR2-BP antag: 13; GRIN3A LBD mod: 15*; MPTP block: 1; CRFBP-R2 agonist: -1; TMEM16A inh: inactive

How did O=C(Nc1nnc(-c2ccccc2)s1)c1cccc(S(=O)(=O)N2CCOCC2)c1 do in these assays?
CRFR2-BP antag: -5; GRIN3A LBD mod: 0; TMEM16A act: inactive; MPTP block: -3; CRFBP-R2 agonist: 7; TMEM16A inh: inactive

What do the screens show for `COc1ccc([C@@H]2CC=C(C(=O)O)[C@H](c3ccc(F)cc3)N2S(=O)(=O)c2ccc(C)cc2)cc1OC`?
CRFR2-BP antag: 2; GRIN3A LBD mod: 0; TMEM16A act: inactive; MPTP block: -2; CRFBP-R2 agonist: -1; TMEM16A inh: inactive

How did NNC(=O)c1ccc(Cn2cc(Cl)cn2)cc1 do in these assays?
CRFR2-BP antag: -13; GRIN3A LBD mod: -1; TMEM16A act: inactive; MPTP block: 1; CRFBP-R2 agonist: -2; TMEM16A inh: inactive

What do the screens show for `Clc1cccc(Nc2nc(-c3ccncc3)cs2)c1`?
CRFR2-BP antag: -3; GRIN3A LBD mod: 31*; TMEM16A act: inactive; MPTP block: 25; CRFBP-R2 agonist: 0; TMEM16A inh: inactive

How did CCOC(=O)Nc1ccc2nc(N3CCCCCC3)sc2c1 do in these assays?
CRFR2-BP antag: 7; GRIN3A LBD mod: 21*; TMEM16A act: inactive; MPTP block: 0; CRFBP-R2 agonist: -2; TMEM16A inh: inactive

Results for CC(=O)c1c(C(C)=O)c(C)n(-c2nc(-c3cccs3)c(C)s2)c1C ?
CRFR2-BP antag: -5; GRIN3A LBD mod: 12*; TMEM16A act: inactive; MPTP block: -1; CRFBP-R2 agonist: 2; TMEM16A inh: inactive

What do the screens show for `CCC(=O)C1CCCN(C(=O)CCc2nnc(C3(c4ccc(Cl)cc4)CCC3)o2)C1` (stereo not drawn)?
CRFR2-BP antag: -2; GRIN3A LBD mod: 1; TMEM16A act: inactive; MPTP block: 0; CRFBP-R2 agonist: -7; TMEM16A inh: inactive

How did CCOc1ccccc1C(=O)Nc1ccsc1C(=O)OC do in these assays?
CRFR2-BP antag: -17; GRIN3A LBD mod: 14*; TMEM16A act: inactive; MPTP block: 2; CRFBP-R2 agonist: -1; TMEM16A inh: inactive

How did C=CCn1cc(/C=C/c2cc[n+](C)cc2)c2ccccc21 do in these assays?
CRFR2-BP antag: -45; GRIN3A LBD mod: 2; TMEM16A act: inactive; MPTP block: 2; CRFBP-R2 agonist: 77*; TMEM16A inh: inactive

Results for CCc1ccc(NC(=O)c2ccc(OC)c([N+](=O)[O-])c2)cc1 ?
CRFR2-BP antag: 11; GRIN3A LBD mod: 12*; TMEM16A act: inactive; MPTP block: 5; CRFBP-R2 agonist: 0; TMEM16A inh: inactive

How did COc1ccccc1-n1nnnc1SCC(=O)N1CCCC1=O do in these assays?
CRFR2-BP antag: -2; GRIN3A LBD mod: 1; TMEM16A act: inactive; MPTP block: 0; CRFBP-R2 agonist: 0; TMEM16A inh: inactive

Results for CC1=C(C(=O)Nc2cc(C(=O)N3CCN(c4cccc(C)c4C)CC3)ccc2C)SCCO1 ?
CRFR2-BP antag: 40; GRIN3A LBD mod: -1; TMEM16A act: -7.1*; MPTP block: 0; CRFBP-R2 agonist: -3; TMEM16A inh: inactive

What do the screens show for `O=C1C(=Cc2ccncc2)CCCc2ccccc21`?
CRFR2-BP antag: 70*; MPTP block: 0; CRFBP-R2 agonist: -2

How did CC(=O)Nc1cccc(NC(=O)c2cccc(-c3ccc(O)cc3)c2)c1 do in these assays?
CRFR2-BP antag: -44; GRIN3A LBD mod: 10*; TMEM16A act: inactive; MPTP block: -1; CRFBP-R2 agonist: 12; TMEM16A inh: inactive

Results for Cc1cc(NC(=O)COC(=O)C2CCN(S(=O)(=O)c3ccccc3)CC2)c([N+](=O)[O-])cc1C ?
CRFR2-BP antag: -1; GRIN3A LBD mod: -1; TMEM16A act: inactive; MPTP block: 0; CRFBP-R2 agonist: 0; TMEM16A inh: inactive

Results for Cc1onc(-c2ccccc2)c1C(=O)OCC(=O)N(C)c1c(N)n(Cc2ccccc2)c(=O)[nH]c1=O ?
CRFR2-BP antag: 7; GRIN3A LBD mod: 0; TMEM16A act: inactive; MPTP block: 0; CRFBP-R2 agonist: -1; TMEM16A inh: inactive

What do the screens show for `CCN(CC)S(=O)(=O)c1ccc2c(c1)c(=O)c(C(=O)NCCc1ccc(OC)c(OC)c1)cn2C`?
CRFR2-BP antag: -30; GRIN3A LBD mod: -1; MPTP block: 0; CRFBP-R2 agonist: -2

How did O=C(NCC(c1ccco1)N1CCc2ccccc21)c1cccc([N+](=O)[O-])c1 (stereo not drawn) do in these assays?
CRFR2-BP antag: 2; GRIN3A LBD mod: -5; TMEM16A act: inactive; MPTP block: 0; CRFBP-R2 agonist: 1; TMEM16A inh: inactive

What do the screens show for `CCOC(=O)c1nn(-c2ccc(Cl)cc2)c(C)cc1=O`?
CRFR2-BP antag: 3; GRIN3A LBD mod: -3; MPTP block: 0; CRFBP-R2 agonist: -1; TMEM16A inh: inactive

What do the screens show for `O=C(NNC(=O)c1cc2cc(OC(F)(F)F)ccc2[nH]1)c1ccc(Cl)cc1`?
CRFR2-BP antag: 8; GRIN3A LBD mod: 14*; TMEM16A act: inactive; MPTP block: 2; CRFBP-R2 agonist: 0; TMEM16A inh: inactive

Results for O=C(c1[nH]c(C(F)(F)F)nc1-c1ccccc1)N1CCN(c2ccncc2)CC1 ?
MPTP block: 0

Results for O=C(c1ccc(Cl)c(S(=O)(=O)N2CCc3ccccc32)c1)N1CCN(c2ccccc2O)CC1 ?
CRFR2-BP antag: 1; GRIN3A LBD mod: -2; TMEM16A act: inactive; MPTP block: 1; CRFBP-R2 agonist: 0

How did COc1ccc(Cl)cc1NC(=O)Cn1nnc(C(=O)NCCc2ccc(OC)c(OC)c2)c1N do in these assays?
CRFR2-BP antag: -11; GRIN3A LBD mod: -2; TMEM16A act: inactive; MPTP block: 0; CRFBP-R2 agonist: 0; TMEM16A inh: inactive

Bioassay records from PubChem.
